From PubChem BioAssay
Mtb FBA inh – Mtb FBA enzyme inhibitors, primary screen, biochemical, fluorescence, strain H37Rv; Fructose-bisphosphate aldolase (Mycobacterium tuberculosis (strain ATCC 25618 / H37Rv)), …; inhibition, % at 1 µM; hit rate 2.3% among 360,000; purified M. tuberculosis FBA, fluorescence read-out; in the data active means inhibition above about 27%
Target sequence (P9WQA3 whole entry, looked up): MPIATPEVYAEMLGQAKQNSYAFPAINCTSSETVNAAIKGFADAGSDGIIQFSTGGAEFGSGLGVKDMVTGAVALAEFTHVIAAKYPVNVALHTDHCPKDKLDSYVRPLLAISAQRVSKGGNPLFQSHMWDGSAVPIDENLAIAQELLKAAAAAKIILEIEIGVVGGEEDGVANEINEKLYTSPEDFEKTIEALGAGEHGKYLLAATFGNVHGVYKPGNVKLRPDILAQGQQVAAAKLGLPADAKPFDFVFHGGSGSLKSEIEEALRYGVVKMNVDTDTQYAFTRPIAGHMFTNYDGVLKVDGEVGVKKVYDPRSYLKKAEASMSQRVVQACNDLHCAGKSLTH
CCHFV vOTU inh – CCHFV vOTU protease inhibitors, primary screen, biochemical, Pep-AMC substrate, fluorescence; Crimean-Congo hemorrhagic fever virus L polyprotein viral ovarian tumor (vOTU) protease …; inhibition, % at 11.5 µM; hit rate 0.55% among 370,000
BH1578 lux ind – inducers of Vibrio cholerae quorum light production without autoinducers, primary screen, BH1578 luxS cqsA deficient, single point; V. cholerae BH1578 lux reporter, luminescence, 6 h; activation, % at 18.7 µM; hit rate 0.16% among 350,000; in the data active means activation mostly above about 9.7%, no sharp cut-off
GDH-TPI inh – GDH-TPI coupling enzyme inhibitors, primary screen, artefact control for M. tuberculosis FBA inhibitor project, biochemical, absorbance, full deck; inhibition, % at 4.8 µM; hit rate 1.2% among 360,000; AID 588335, 2011; GDH-TPI coupled enzyme counterscreen, NADH absorbance
A number is an active result; - = inactive; . = not tested or not shown; + = active, no number. Rows were chosen to be rich in hits. Some 3.9% of all compounds tested hit in one or more screens of this group. Unless noted, no stated cut-off is given here; in the data, active means inhibition above about 30%; inactive means the rest.

SMILES	Mtb FBA inh	CCHFV vOTU inh	BH1578 lux ind	GDH-TPI inh
CC(=O)Nc1ccc2c(COC(=O)[C@H](C)N3C(=O)C4CCCCC4C3=O)cc(=O)oc2c1 (some centres undefined)	+	-	-	32
O=C(NNC(=O)C1CCCCC1)c1ccc(Br)cc1	-	-	.	-
CN(Cc1nc2ccccc2c(=O)[nH]1)C(=O)c1ccc(S(=O)(=O)N(C)C)cc1	-	-	-	-
N#Cc1ccccc1S(=O)(=O)N1CCN(C(=O)c2cccc(S(=O)(=O)N3CCCC3)c2)CC1	-	-	-	-
CCCCn1c(N)c(N(CC(C)C)C(=O)CCCc2nc3ccccc3s2)c(=O)[nH]c1=O	-	-	-	-
CCOc1ccccc1Nc1cc2n(c(=O)n1)CCc1cc(OC)c(OC)cc1-2	-	-	-	34
CCOC(=O)c1sc2nc3c(SCCC#N)cc(C(=O)c4cc(F)ccc4O)cn3c(=O)c2c1C	-	-	-	-
O=C(O)CCC(=O)N1c2ccccc2NC2=C(C(=O)CC(c3ccc(F)cc3)C2)C1c1ccc([N+](=O)[O-])o1 (centres undefined)	-	-	-	-
O=[N+]([O-])c1ccc(CN2CCCCCC2)s1	-	-	-	-
COCCN(CCOC)C(=O)c1cc2c(=O)n3ccccc3nc2s1	+	-	-	32
COC(=O)/C=C(\C)N=Nc1c(O)[nH]c2ccccc12	-	-	-	-
COC(=O)N/N=C/c1cc(C)n(-c2ccccc2)c1C	-	-	-	-
CC(C)(C)NC(=O)C1Cc2ccccc2CN1C(=O)Nc1ccccc1Cl (centres undefined)	-	-	-	-
Cn1c(C(=O)NCCCN2CCCC2=O)cc2c(=O)n(C)c3ccccc3c21	-	-	-	-
CCn1c(NC(=O)c2cccs2)nc2ccccc21	-	-	-	36
COc1ccc(-c2nc(C#N)c(N3CCCCCC3)o2)cc1OC	+	-	-	31
CC1(C)CC(=O)C2=C(C1)Nc1ccccc1NC2c1nc2ccccc2[nH]1 (centres undefined)	-	-	-	32
CC1(C)CC(=O)C2=C(C1)Nc1ccccc1NC2c1ccccn1 (centres undefined)	-	-	-	42
CN(C)c1ccc(/C=N/NC(=O)c2nnn(-c3nonc3N)c2CN(C)c2ccccc2)cc1	-	-	-	31
O=C(O)c1ccc(N/N=C/c2cc3ccccc3nc2Cl)cc1	-	-	-	36.7
COc1ccc(/C=C/C(=O)Nc2cccnc2Cl)cc1	-	-	-	31.2
COc1ccc(-c2nn(-c3ccccc3)cc2/C=N/NC(=O)c2cccc(S(=O)(=O)Nc3ccccc3Cl)c2)cc1	-	-	-	32
C/C(=N\Nc1ccc(Cl)c(C(=O)O)c1)c1cccc([N+](=O)[O-])c1	-	-	-	41.6
O=C(Nc1nc2ccccc2n1Cc1ccc(Cl)cc1)c1ccco1	-	-	-	-
CCOC(=O)CSc1nc2nc(Cl)c(Cl)nc2[nH]1	+	-	-	32.7
SMILES	Mtb FBA inh	CCHFV vOTU inh	BH1578 lux ind	GDH-TPI inh
CC1C2=C(CC(C)(C)CC2=O)NC2=C1C(=O)CC(C)(C)C2	+	-	-	-
CCCCc1nc(C(N)=O)c2[nH]c(=O)n(-c3ccccc3F)c2n1	136	.	-	-
COc1ccc(C2C(=O)c3ccccc3C2=Nc2ccc(Br)cc2)cc1 (centres undefined)	-	-	-	-
CCC(=O)/C=C1/Sc2ccccc2N1CC	-	-	-	39
N#C/C(=C\c1ccc[nH]1)C(=O)N1CCCCC1	-	-	-	31.4
CC1CN(Cc2ccccc2Cl)CC(C)O1 (centres undefined)	-	-	-	-
CN(C)C(CNS(=O)(=O)c1ccc(F)cc1)c1cccnc1 (centres undefined)	-	-	-	-
CCOC(=O)C1CCCN(C(=O)c2cn(CC)c3ccc(S(=O)(=O)N4CCCC4)cc3c2=O)C1 (centres undefined)	-	-	-	38
CN(C)c1ccc(C(=O)Nc2ccc(S(=O)(=O)Nc3nccs3)cc2)cc1	-	-	-	38
CCCN1CCN(C(=O)CN2C(=O)COc3ccc(S(=O)(=O)N(CC)CC)cc32)CC1	-	-	-	-
CC1(C)CC(=O)C(C(O)c2ccccc2)C(C)(C)N1 (centres undefined)	-	-	-	-
C=CCOC(=O)N1CCC(NS(=O)(=O)c2ccc3c(c2)CCN3C(C)=O)CC1	.	-	.	.
O=C(COC(=O)/C=C/c1cccc(C(F)(F)F)c1)NCc1ccco1	-	-	-	-
C[C@H](CO)N1C[C@H](C)[C@@H](CN(C)S(=O)(=O)c2cn(C)cn2)Oc2ccc(NC(=O)C3CC3)cc2C1=O	-	-	-	-
